Several values for one entry are separate records, joined by “and”; a condition that tells them apart may be missing. Identical values can stand only once. Records with an inconclusive call do not appear. For part of these data: Entries with a potency or affinity are not part of this list. Activity calls are given as the source filed them.
Tests used:
[1] = Ebola virus entry assay, green fluorescence channel
[2] = Ebola virus entry assay, blue channel fluorescence
[3] = Ebola virus entry assay, green fluorescence channel; remark: listed apart in the source
[4] = Ebola virus entry assay, ratio channel readout
[5] = Ebola virus entry assay, blue channel fluorescence; remark: listed apart in the source
[6] = Ebola virus entry assay, ratio channel
[7] = Ebola virus entry assay, blue channel fluorescence; remark: listed apart in the source
[8] = Ebola virus entry assay, reporter ratio channel; AC50: Channel type: primary unless noted; outcome: Channel type: primary unless noted
[9] = Ebola virus entry assay, blue channel (ratio component)
[10] = qHTS Assay for Identifying Gametocytocidal Compounds (AID 743244; active = well fitted curve in the direction sought with a large enough effect; an effect the other way counts as inactive or inconclusive;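 note: % is set by controls: 0 for no effect and ±100 for the full control effect; actives lower the fluorescent signal which means gametocytes are killed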); settings: P. falciparum 3D7 stage III-V gametocytes, alamarBlue, 72 h; max response: stronger effect = lower value
Summary of the method: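 P. falciparum 3D7 stage III–V gametocytes (20,000 cells/well) were exposed to compounds for 72 h at 37 °C, 5% CO2. AlamarBlue was then added for 24 h; decreased resorufin fluorescence (Ex 525/Em 598 nm) indicated loss of viability.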

[11] = qHTS assay for cell viability of HEK293 cells (AID 743288; active = well fitted curve in the direction sought with a large enough effect; an effect the other way counts as inactive or inconclusive; note: % is set by controls: 0 for no effect and ±100 for the full control effect; nearly all actives have a fitted effect of over 50% in size); settings: ATP luminescence (CellTiter-Glo), 18 h; max response: stronger effect = lower value
Summary of the method: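 Parental HEK293 cells were seeded at 2,000 cells/well, rested at least 5 h at 37 C, then exposed to compounds in DMSO for 18 h at 37 C. Viability was read as ATP-dependent luciferase luminescence after 30 min at room temperature.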

[12] = qHTS assay for cell viability of the p53RE-bla HCT-116 cell line (AID 743292; active = well fitted curve in the direction sought with a large enough effect; an effect the other way counts as inactive or inconclusive; note: potency is the fitted concentration of half-maximal effect; nearly all actives have a fitted effect of over 55% in size); settings: p53RE-bla HCT-116 viability, ATP luminescence, 16 h; series mostly up to 95 µM
Summary of the method: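 Compound-exposed HCT-116 (p53RE-bla) cells, 4,000 per well, were kept 16 h at 37 C following a 5 h preincubation. Cell number was estimated from total ATP by CellTiter-Glo luminescence read after 30 min at room temperature.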

[13] = qHTS profiling of the MIPE4 collection as inhibitors of Plasmodium falciparum (3D7) proliferation (AID 743344);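 note: scaled between DMSO vehicle wells and 0.29 µM artemisinin as full inhibition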; settings: P. falciparum 3D7 in erythrocytes, SYBR Green DNA fluorescence, 72 h; at 28.5 µM (top of the series) unless noted
Summary of the method: (§1)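 Erythrocytes infected with P. falciparum (0.3% parasitemia, 2.5% hematocrit) incubated with compounds 72 h at 37 C, 5% CO2. Lysis with saponin/Triton buffer containing SYBR Green I, overnight at room temperature in the dark; DNA fluorescence (485/535 nm) normalised to 0.29 uM artemisinin and DMSO.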

[14] = qHTS profiling of the MIPE4 collection as inhibitors of Plasmodium falciparum (DD2) proliferation (AID 743345); settings: P. falciparum Dd2 in erythrocytes, SYBR Green DNA, 72 h; at 28.5 µM (top of the series) unless noted
Summary of the method: as §1

[15] = qHTS profiling of the MIPE4 collection as inhibitors of Plasmodium falciparum (DD2) proliferation (Rep 2) (AID 743346); settings: P. falciparum Dd2 in erythrocytes, SYBR Green DNA, 72 h; at 28.5 µM (top of the series) unless noted
Summary of the method: as §1

[16] = qHTS profiling of the MIPE4 collection as inhibitors of Plasmodium falciparum (HB3) proliferation (AID 743347);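 note: plate controls were DMSO vehicle wells for no effect and artemisinin wells for full effect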; settings: P. falciparum HB3 in erythrocytes, SYBR Green DNA, 72 h; at 28.5 µM (top of the series) unless noted
Summary of the method: as §1

[17] = Ebola virus entry assay, green channel fluorescence
Throughout, for efficacy: 0% is about no effect.

CC(=O)O[C@@]12CO[C@@H]1C[C@H](O)[C@@]1(C)C(=O)[C@H](O)C3=C(C)[C@@H](OC(=O)[C@H](O)[C@@H](NC(=O)OC(C)(C)C)c4ccccc4)C[C@@](O)([C@@H](OC(=O)c4ccccc4)[C@H]21)C3(C)C
inactive: efficacy [1] 57.5% | outcome [2] | outcome [3] | outcome [4] | outcome [5] | outcome [7] | outcome [9]
active: AC50 [6] 20 µM | AC50 [8] 20 µM

OCCOCCN1CCN(C(c2ccccc2)c2ccc(Cl)cc2)CC1 (stereo not given)
inactive: efficacy [1] 86% | outcome [2] | outcome [3] | outcome [4] | outcome [7]
active: AC50 [5] 25.1 µM | AC50 [6] 31.6 µM | AC50 [8] 31.6 µM

CC(CN1c2ccccc2Sc2ccccc21)N(C)C (stereo not given)
active: AC50 [5] 39.8 µM | AC50 [6] 31.6 µM | AC50 [8] 31.6 µM
inactive: efficacy [1] 81.3% | outcome [2] | outcome [3] | outcome [4]

CN(C)[C@@H]1C(=O)C(C(N)=O)=C(O)[C@@]2(O)C(=O)C3=C(O)c4c(O)ccc(Cl)c4[C@@H](O)[C@H]3C[C@@H]12
inactive: efficacy [1] 117% | outcome [2] | outcome [3] | outcome [4] | outcome [5] | outcome [7] | outcome [9]
active: AC50 [6] 28.2 µM | AC50 [8] 28.2 µM

C[C@]12C/C(=C/O)C(=O)C[C@@H]1CC[C@@H]1[C@@H]2CC[C@@]2(C)[C@H]1CC[C@]2(C)O
inactive: max response [10] 18.9% | max response [11] -10.8% and -7.35% | efficacy [1] 90.8% | outcome [2] | outcome [3] | outcome [4] | outcome [5] | outcome [7] | outcome [9]
active: Potency [12] 50.1 µM | AC50 [6] 14.1 µM | AC50 [8] 14.1 µM

Cc1nc2n(c(=O)c1CCN1CCC(c3noc4cc(F)ccc34)CC1)CCCC2
38.3%: parasite growth, % of DMSO control [13]
60.5%: growth, % of control [16]
48.7%: parasite growth, % of control (lower = inhibition) [15]
70.5%: parasite growth remaining, % of DMSO control (lower = more inhibition) [14]
inactive: efficacy [1] 54.5% | outcome [2] | outcome [3] | outcome [4] | outcome [5] | outcome [6] | outcome [7] | outcome [8] | outcome [9]

CCN(CC)CCNC(=O)c1c(C)[nH]c(/C=C2\C(=O)Nc3ccc(F)cc32)c1C
active: AC50 [2] 3.55 µM | AC50 [4] 3.17 µM | AC50 [5] 1 µM | AC50 [6] 0.708 µM
inactive: efficacy [1] -131% | outcome [3] | outcome [8] inactive [Channel type: confirmation]

COC(=O)CCc1ccc(OCC(O)CNC(C)C)cc1 (stereo not given)
active: AC50 [5] 22.4 µM | AC50 [8] 31.6 µM
inactive: efficacy [1] 35.4% | outcome [2] | outcome [3] | outcome [4] | outcome [6] | outcome [7] | outcome [9]

CNCCCN1c2ccccc2CCc2ccccc21
inactive: efficacy [1] 91.8% | outcome [2] | outcome [3] | outcome [4]
active: AC50 [5] 10 µM | AC50 [6] 7.94 µM | AC50 [8] 7.94 µM

Cc1ccc(-n2[nH]c(C)c(N=Nc3cccc(-c4cccc(C(=O)O)c4)c3O)c2=O)cc1C
inactive: efficacy [1] 128% | outcome [2] | outcome [3] | outcome [4] | outcome [5] | outcome [6] | outcome [7] | outcome [8] | outcome [9]

CCOC(=O)C1=C(C)NC(C)=C(C(=O)OC)C1c1cccc(Cl)c1Cl (stereo not given)
inactive: efficacy [1] 20.7% | outcome [2] | outcome [3] | outcome [4] | outcome [5] | outcome [6] | outcome [17] | outcome [8] | outcome [9]

CC#C[C@]1(O)CC[C@H]2[C@@H]3CCC4=CC(=O)CCC4=C3[C@@H](c3ccc(N(C)C)cc3)C[C@@]21C
inactive: efficacy [1] 23.8% | outcome [2] | outcome [3] | outcome [4] | outcome [5] | outcome [6] | outcome [7] | outcome [8]

CCc1ccc(CCOc2ccc(CC3SC(=O)NC3=O)cc2)nc1 (stereo not given)
inactive: efficacy [1] 52.6% | outcome [2] | outcome [3] | outcome [4] | outcome [5] | outcome [6] | outcome [7] | outcome [8]

O=C1c2c(O)ccc(O)c2C(=O)c2c(NCCNCCO)ccc(NCCNCCO)c21
active: AC50 [2] 5.01 µM | AC50 [5] 12.6 µM | AC50 [6] 7.94 µM | AC50 [8] 7.94 µM
inactive: efficacy [1] -106% | outcome [3] | outcome [4]

COc1cc2nc(N3CCN(C(=O)c4ccco4)CC3)nc(N)c2cc1OC
active: AC50 [5] 15.8 µM | AC50 [6] 12.6 µM | AC50 [8] 12.6 µM
inactive: efficacy [1] 75.4% | outcome [2] | outcome [3] | outcome [4]

CN1C[C@H]2c3ccccc3Oc3ccc(Cl)cc3[C@@H]2C1
active: AC50 [5] 22.4 µM | AC50 [6] 14.1 µM | AC50 [8] 14.1 µM
inactive: efficacy [1] 60.4% | outcome [2] | outcome [3] | outcome [4]

CN(C)c1cc(NC(=O)CNC(C)(C)C)c(O)c2c1C[C@@H]1C[C@H]3[C@H](N(C)C)C(=O)C(C(N)=O)=C(O)[C@@]3(O)C(=O)C1=C2O
active: AC50 [5] 8.91 µM | AC50 [6] 8.91 µM | AC50 [8] 8.91 µM
inactive: efficacy [1] 47.7% | outcome [2] | outcome [3] | outcome [4]

Cc1ccc(O)c([C@H](CCN(C(C)C)C(C)C)c2ccccc2)c1
inactive: efficacy [1] 106% | outcome [3] | outcome [4]
active: AC50 [2] 12.6 µM | AC50 [5] 14.1 µM | AC50 [6] 12.6 µM | AC50 [8] 12.6 µM
